Measured values reported in PubChem BioAssay (EPA / NIEHS).
Inconclusive results are not listed. The source made the active and inactive calls. How the source made its calls, unless noted: active means hit-call score of the fitted dose curve at least 0.9, where 1 is the maximum; inactive means score below 0.9.

Columns and labels:
[1] = ACEA_ER_80hr: ACEA Biosciences xCELLigence Real-Time Cell Analysis on Estrogen Receptor Agonism for Proliferation (AID 2282667; active means hit-call score of the fitted dose curve at least 0.9, where 1 is the maximum); conditions: T47D proliferation, impedance (xCELLigence), 80 h
Method in brief: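 Impedance readout (RT-CES) of T47D proliferation at 80 h post-dose; gain of signal vs DMSO baseline. Compounds: 8 conc, 1:4 serial, top 100 uM final, ≤0.5% DMSO; biological duplicate.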

[2] = ATG_CRE_CIS: Attagene CIS-FACTORIAL HepG2 Assay for human cAMP Responsive Element (CRE) binding protein 3 (AID 2282926); conditions: HepG2 CRE cis-reporter, Attagene multiplexed mRNA; actives raise or lower the signal
Method in brief: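 Readout: fluorescently labelled reporter transcripts resolved by capillary electrophoresis after RT-PCR, taken 24 h post-dosing in transfected HepG2. Endogenous transcription factor activity drives each cis-element reporter; gain or loss of signal fitted relative to DMSO control.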

[3] = target: CCAAT/enhancer-binding protein beta (Homo sapiens) (UniProt P17676); assay: ATG_C_EBP_CIS: Attagene CIS-FACTORIAL HepG2 Assay for human CCAAT/Enhancer Binding Protein (C/EBP) beta (AID 2282927); conditions: HepG2 Attagene cis-factorial transcription factor reporter; actives raise or lower the signal
Chain of CCAAT/enhancer-binding protein beta (Homo sapiens) (P17676 whole entry, looked up): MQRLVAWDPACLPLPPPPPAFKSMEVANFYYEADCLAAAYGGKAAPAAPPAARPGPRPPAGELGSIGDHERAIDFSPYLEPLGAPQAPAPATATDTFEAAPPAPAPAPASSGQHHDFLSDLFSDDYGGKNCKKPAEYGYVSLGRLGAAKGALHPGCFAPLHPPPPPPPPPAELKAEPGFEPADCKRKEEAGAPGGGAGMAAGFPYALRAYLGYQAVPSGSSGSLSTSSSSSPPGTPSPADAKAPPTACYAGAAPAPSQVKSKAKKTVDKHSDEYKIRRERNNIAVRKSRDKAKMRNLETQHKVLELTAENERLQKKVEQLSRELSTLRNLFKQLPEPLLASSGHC
Method in brief: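 Endogenous transcription factor activity in human liver HepG2 cells is inferred from induction of a CEBPB-linked reporter mRNA. Exposure lasts 24 h; activity is fitted in both directions relative to DMSO.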

[4] = ATG_CMV_CIS: Attagene CIS-FACTORIAL HepG2 Assay for human CMV (Internal Marker) (AID 2282928); conditions: HepG2 CMV promoter reporter, transcription factor profiling; actives raise or lower the signal;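 further: endpoint acts as a background internal control marker rather than a target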
Method in brief: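 Fluorescence intensity of RT-PCR-derived reporter fragments, resolved by capillary electrophoresis, gives the signal. HepG2 liver cells bearing transfected cis-element reporters were treated 24 h; activity in either direction was fit relative to DMSO-treated controls.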

[5] = ATG_DR4_LXR_CIS: Attagene CIS-FACTORIAL HepG2 Assay for human Liver X Receptor (LXR), DR4 submotif (AID 2282929); conditions: HepG2 Attagene DR4 cis-reporter, mRNA transcription; actives raise or lower the signal
Method in brief: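 Measures endogenous transcription factor activity via a DR4-driven reporter transcript in human HepG2 cells. Compounds incubated 24 h; mRNA quantified by RT-PCR and capillary electrophoresis, analysed as gain or loss of signal versus DMSO.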

[6] = target: Aryl hydrocarbon receptor (Homo sapiens) (UniProt P35869); assay: ATG_Ahr_CIS: Attagene CIS-FACTORIAL HepG2 Assay for human Aryl Hydrocarbon Receptor (Ahr) (AID 2282930); conditions: HepG2 AhR cis-factorial reporter transcription; actives raise or lower the signal
Chain of Aryl hydrocarbon receptor (Homo sapiens) (P35869 whole entry, looked up): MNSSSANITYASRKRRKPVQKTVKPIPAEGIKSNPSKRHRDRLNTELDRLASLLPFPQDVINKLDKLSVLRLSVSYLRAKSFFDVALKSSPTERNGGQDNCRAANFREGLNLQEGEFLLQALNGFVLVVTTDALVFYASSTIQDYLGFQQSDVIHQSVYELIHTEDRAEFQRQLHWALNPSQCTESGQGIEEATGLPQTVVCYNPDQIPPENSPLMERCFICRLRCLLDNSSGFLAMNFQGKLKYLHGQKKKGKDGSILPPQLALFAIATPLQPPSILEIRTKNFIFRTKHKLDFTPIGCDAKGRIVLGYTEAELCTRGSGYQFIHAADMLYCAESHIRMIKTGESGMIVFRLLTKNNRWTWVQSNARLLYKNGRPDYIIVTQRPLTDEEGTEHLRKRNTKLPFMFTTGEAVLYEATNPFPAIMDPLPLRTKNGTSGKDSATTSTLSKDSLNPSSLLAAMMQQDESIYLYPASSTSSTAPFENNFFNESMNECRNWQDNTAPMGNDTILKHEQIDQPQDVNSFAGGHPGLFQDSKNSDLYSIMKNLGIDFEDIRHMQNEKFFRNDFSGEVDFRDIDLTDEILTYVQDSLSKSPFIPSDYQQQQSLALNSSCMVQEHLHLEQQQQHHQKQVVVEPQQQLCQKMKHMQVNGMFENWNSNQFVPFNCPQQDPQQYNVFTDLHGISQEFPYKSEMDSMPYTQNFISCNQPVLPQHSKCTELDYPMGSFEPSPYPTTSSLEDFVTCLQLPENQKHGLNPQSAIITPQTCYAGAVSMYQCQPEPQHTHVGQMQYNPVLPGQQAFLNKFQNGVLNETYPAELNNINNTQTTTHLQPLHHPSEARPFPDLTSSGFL
Method in brief: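 Transient MRTU transfection of HepG2 → 24 h compound exposure → total RNA, oligo(dT) RT → PCR, 6-FAM extension, HpaI cut → CE fluorescence. DMSO = baseline; bidirectional curve fit.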

[7] = ATG_AP_2_CIS: Attagene CIS-FACTORIAL HepG2 Assay for human Activator Protein 2 (AP-2) (AID 2282932); conditions: HepG2 AP-2 cis-reporter, Attagene transcription factor profiling; actives raise or lower the signal
Method in brief: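 Transiently transfected HepG2 cells are exposed to chemical for 24 h. Reporter transcripts are then measured as fluorescence following RT-PCR and capillary separation, and gain- or loss-of-signal is fitted relative to DMSO.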

[8] = ATG_BRE_CIS: Attagene CIS-FACTORIAL HepG2 Assay for human Bone Morphogenetic Protein (BMP) Response Element (BRE) (AID 2282933); conditions: HepG2 BMP response element reporter, Attagene transcription factor profiling; actives raise or lower the signal
Method in brief: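 Endogenous transcription factor activity at a BMP response element was monitored in transfected HepG2 cells 24 h after dosing. Fluorescent RT-PCR products were resolved by capillary electrophoresis, and activity was fitted in both directions versus DMSO.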

[9] = target: Retinoic acid receptor alpha (Homo sapiens) (UniProt P10276); assay: ATG_DR5_RAR_CIS: Attagene CIS-FACTORIAL HepG2 Assay for human Retinoic Acid Receptor Alpha (RARE), DR5 submotif (AID 2282934); conditions: HepG2 Attagene cis-factorial RARE DR5 reporter, mRNA; actives raise or lower the signal
Chain of Retinoic acid receptor alpha (Homo sapiens) (P10276 whole entry, looked up): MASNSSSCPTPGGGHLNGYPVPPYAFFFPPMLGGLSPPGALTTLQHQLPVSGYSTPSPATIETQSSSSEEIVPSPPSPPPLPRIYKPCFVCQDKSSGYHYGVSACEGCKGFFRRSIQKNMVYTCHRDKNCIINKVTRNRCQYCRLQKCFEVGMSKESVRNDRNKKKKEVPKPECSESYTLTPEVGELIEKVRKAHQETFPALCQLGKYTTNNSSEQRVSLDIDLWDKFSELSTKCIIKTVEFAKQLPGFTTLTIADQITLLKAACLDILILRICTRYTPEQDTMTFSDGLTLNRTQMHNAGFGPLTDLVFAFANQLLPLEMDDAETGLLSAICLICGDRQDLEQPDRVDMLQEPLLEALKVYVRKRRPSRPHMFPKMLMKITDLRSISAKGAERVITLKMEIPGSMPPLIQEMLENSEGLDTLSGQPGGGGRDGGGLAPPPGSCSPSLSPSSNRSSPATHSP
Method in brief: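 Transient MRTU transfection of HepG2; 24 h compound treatment; TriZol RNA, oligo(dT) RT, PCR, FAM labelling, capillary electrophoresis. Bidirectional fit vs DMSO. Endogenous TF activity at DR5 RARE.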

[10] = target: Transcription factor E2F1 (Homo sapiens) (UniProt Q01094); assay: ATG_E2F_CIS: Attagene CIS-FACTORIAL HepG2 Assay for human E2F Transcription Factor 1 (AID 2282935); conditions: HepG2 Attagene cis-reporter, E2F reporter RNA transcripts; actives raise or lower the signal
Chain of Transcription factor E2F1 (Homo sapiens) (Q01094 whole entry, looked up): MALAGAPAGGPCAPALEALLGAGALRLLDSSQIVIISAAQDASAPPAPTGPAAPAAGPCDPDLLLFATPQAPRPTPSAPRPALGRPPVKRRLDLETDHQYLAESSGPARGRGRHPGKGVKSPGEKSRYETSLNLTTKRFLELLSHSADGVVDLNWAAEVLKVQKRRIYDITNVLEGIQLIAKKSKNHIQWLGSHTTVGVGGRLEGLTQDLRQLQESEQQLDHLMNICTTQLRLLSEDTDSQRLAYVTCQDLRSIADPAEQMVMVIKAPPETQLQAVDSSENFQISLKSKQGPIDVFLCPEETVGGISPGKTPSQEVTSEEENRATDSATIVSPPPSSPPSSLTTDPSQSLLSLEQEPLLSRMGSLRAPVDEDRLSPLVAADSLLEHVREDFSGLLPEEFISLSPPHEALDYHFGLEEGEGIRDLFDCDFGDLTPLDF
Method in brief: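 Fluorescent RT-PCR products, digested with HpaI for 2 h at 37 C, are separated by capillary electrophoresis. Source RNA comes from transfected HepG2 cultures treated for 24 h.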

[11] = ATG_E_Box_CIS: Attagene CIS-FACTORIAL HepG2 Assay for human Enhancer Box (E-box) (AID 2282936); conditions: HepG2 E-box cis-reporter transcription, actives raise or lower the signal
Method in brief: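 Fluorescent reporter fragments separated by capillary electrophoresis gave the signal; mRNA came from HepG2 cells transfected with cis-element reporters and treated 24 h. Curves fitted bidirectionally relative to DMSO controls.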

[12] = ATG_M_61_CIS: Attagene CIS-FACTORIAL HepG2 Assay for M61 Transcription Factor (Internal Marker) (AID 2282937); conditions: HepG2 Attagene CIS-FACTORIAL M61 internal marker reporter; actives raise or lower the signal
Method in brief: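 Fluorescence from labelled cDNA fragments, separated by capillary electrophoresis, quantifies reporter induction. HepG2 cells bearing transiently transfected cis-promoter MRTUs were incubated with test chemical for 24 h; DMSO defined baseline for gain/loss fitting.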

[13] = ATG_EGR_CIS: Attagene CIS-FACTORIAL HepG2 Assay for human Early Growth Response 1 (EGR1) (AID 2282938); conditions: HepG2 Attagene CIS-FACTORIAL EGR reporter mRNA; actives raise or lower the signal
Method in brief: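 Cell-based multiplex transcription assay: HepG2 carrying transfected cis-element reporter units, 24 h chemical treatment. Fluorescence from capillary electrophoresis of RT-PCR products gives mRNA levels; fitting is bidirectional relative to DMSO.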

[14] = ATG_M_19_CIS: Attagene CIS-FACTORIAL HepG2 Assay for M19 Transcription Factor (Internal Marker) (AID 2282939); conditions: HepG2 Attagene CIS-FACTORIAL M19 internal marker reporter; actives raise or lower the signal
Method in brief: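 Background-control endpoint from a multiplexed HepG2 reporter panel. Cells carrying cis-regulated reporter constructs are treated 24 h, then reporter transcripts are amplified, fluorescently labelled and sized by capillary electrophoresis. DMSO defines baseline.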

[15] = ATG_ERE_CIS: Attagene CIS-FACTORIAL HepG2 Assay for Estrogen Response Element (ERE) (AID 2282940); conditions: HepG2 ERE cis-reporter, Attagene RNA transcript; actives raise or lower the signal
Method in brief: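 Cells used were human hepatoma HepG2, transfected with multiple reporter transcription units under cis-regulatory promoters. Reporter mRNA, read 24 h post-dosing via fluorescent RT-PCR products on capillary electrophoresis, was fitted bidirectionally relative to DMSO.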

[16] = target: Hepatocyte nuclear factor 3-beta (Homo sapiens) (UniProt Q9Y261); assay: ATG_FoxA2_CIS: Attagene CIS-FACTORIAL HepG2 Assay for human Forkhead box A2 (FOXA2) (AID 2282942); conditions: HepG2 cis-reporter transcription factor activity, 24 h; actives raise or lower the signal
Chain of Hepatocyte nuclear factor 3-beta (Homo sapiens) (Q9Y261 whole entry, looked up): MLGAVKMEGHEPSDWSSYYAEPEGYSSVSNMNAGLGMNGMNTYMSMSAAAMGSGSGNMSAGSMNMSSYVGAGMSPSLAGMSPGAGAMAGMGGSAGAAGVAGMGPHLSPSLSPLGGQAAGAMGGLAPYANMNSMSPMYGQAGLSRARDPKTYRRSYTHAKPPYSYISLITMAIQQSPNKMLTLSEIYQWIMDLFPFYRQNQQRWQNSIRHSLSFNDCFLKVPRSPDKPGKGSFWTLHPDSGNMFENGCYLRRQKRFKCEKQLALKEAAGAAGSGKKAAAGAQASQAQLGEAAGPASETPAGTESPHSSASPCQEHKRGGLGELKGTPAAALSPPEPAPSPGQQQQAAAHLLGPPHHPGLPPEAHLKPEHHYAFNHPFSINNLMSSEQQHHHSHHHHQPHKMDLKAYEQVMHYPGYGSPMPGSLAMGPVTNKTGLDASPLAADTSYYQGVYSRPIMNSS
Method in brief: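 In transiently transfected human HepG2 cells, promoter-driven reporter mRNA levels after 24 h chemical exposure are determined via RT-PCR with capillary electrophoresis. DMSO serves as baseline for bidirectional fitting.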

[17] = ATG_FoxO_CIS: Attagene CIS-FACTORIAL HepG2 Assay for human Forkhead box O (FoxO) (AID 2282943); conditions: HepG2 Attagene cis-reporter, FoxO element, mRNA; actives raise or lower the signal
Method in brief: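 HepG2, transient MRTU transfection (cis element, endogenous TFs). Dose 24 h. TriZol RNA → oligo(dT) RT → PCR → 6-FAM primer extension → HpaI cut → CE. Gain/loss vs DMSO.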

[18] = ATG_GATA_CIS: Attagene CIS-FACTORIAL HepG2 Assay for human GATA Binding Protein (AID 2282944); conditions: HepG2 GATA cis-element reporter, Attagene multiplex mRNA; actives raise or lower the signal
Method in brief: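 Endogenous transcription factor activity was captured through cis-promoter-driven reporters in transfected HepG2 cells. After 24 h exposure, reporter transcripts were quantified by RT-PCR with fluorescent capillary electrophoresis, and responses fitted both directions against DMSO.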

[19] = ATG_Ets_CIS: Attagene CIS-FACTORIAL HepG2 Assay for human Erythroblast Transformation Specific (ETS) (AID 2282941); conditions: HepG2 ETS cis-reporter transcription, actives raise or lower the signal
Method in brief: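 Multiplexed reporter transcript profiling: HepG2, 24 h treatment, total RNA to cDNA, PCR, 6-FAM labelling, HpaI cut, capillary electrophoresis. Gain- or loss-of-signal fitted against DMSO.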

[20] = ATG_AP_1_CIS: Attagene CIS-FACTORIAL HepG2 Assay for human Activator Protein 1 (AP-1) (AID 2282931); conditions: HepG2 Attagene cis-factorial AP-1 reporter mRNA; actives raise or lower the signal
Method in brief: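 Bidirectional concentration-response fitting against DMSO controls. Underlying signal: reporter mRNA from cis-promoter constructs in transiently transfected HepG2, measured after 24 h by RT-PCR and capillary electrophoresis.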

Measured: AC50

CC1=CC(C)C(C=O)CC1 (stereo unspecified)
active: [6] 8.87 µM | [15] 27.2 µM
inactive: [1] | [2] | [3] | [4] | [5] | [7] | [8] | [9] | [10] | [11] | [12] | [13] | [14] | [16] | [17] | [18]

O=C(Oc1ccccc1)c1ccccc1O
inactive: [1] | [2] | [3] | [4] | [5] | [6] | [7] | [8] | [9] | [10] | [11] | [12] | [13] | [14] | [15] | [19] | [16] | [17] | [18]

Nc1cccc(N)n1
active: [6] 52.3 µM
inactive: [1] | [2] | [3] | [4] | [5] | [8] | [9] | [10] | [11] | [12] | [13] | [14] | [15] | [16] | [18]

CC(C)(O)Cc1ccccc1
inactive: [1] | [2] | [3] | [4] | [5] | [20] | [7] | [8] | [9] | [10] | [11] | [12] | [13] | [14] | [15] | [19] | [16] | [17] | [18]

CC(=O)OC(C)c1ccccc1 (stereo unspecified)
inactive: [1] | [2] | [3] | [4] | [5] | [20] | [7] | [8] | [9] | [10] | [11] | [12] | [13] | [14] | [15] | [19] | [16] | [17] | [18]

C=C(C)OC(C)=O
inactive: [1] | [2] | [3] | [4] | [5] | [6] | [7] | [8] | [9] | [10] | [11] | [12] | [14] | [15] | [19] | [16] | [17] | [18]

CCCCNS(=O)(=O)c1ccc(C)cc1
inactive: [1] | [2] | [3] | [4] | [5] | [6] | [7] | [8] | [9] | [10] | [11] | [12] | [13] | [14] | [15] | [16] | [17] | [18]

Nc1ncnc2nc[nH]c12
inactive: [1] | [2] | [3] | [4] | [5] | [20] | [7] | [8] | [9] | [10] | [11] | [12] | [13] | [14] | [15] | [19] | [16] | [17] | [18]
